# A selection: hits, their analogues and other compounds. The true share with any hit is near 7.6%.
# SW480 rerep: inducers of DNA re-replication in SW480 colon cancer cells | SW480 DNA re-replication, Hoechst DNA content imaging, 48 h | Potency, µM (top dose mostly 46.1 µM), for the others: at the highest dose re-replication activation, actives largely listed as activators | 1.8% of 340,000 active | AID 624297; further: potency means the concentration at half of the fitted maximal effect; % of control where 0% means no effect; nearly all actives have a fitted effect of over 55% in size
#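 Compounds, transferred as 23 nL by pin tool, were incubated with cells for 48 hr; DNA content per nucleus was then quantified by Hoechst staining and fluorescence plate imaging.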
# KB-3-1 cytotox: KB-3-1 parental cell cytotoxicity; KB-3-1 viability, CellTiter-Glo ATP luminescence, 72 h; Potency, µM (doses to about 46.1 µM), actives largely listed as cytotoxic; 1.4% of 400,000 active; further: potency means the concentration at half of the fitted maximal effect; on the % scale 0 is the no-effect control and ±100 the full control effect; nearly all actives have a fitted effect of over 60% in size
#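 Here the drug-naive KB-3-1 line serves as comparator for MDR sub-line selectivity; cells received compound titrations, 72 h at 37 °C, then CellTiter-Glo readout.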
# KCNH2 WT inh: KCNH2 (human, wildtype) channel inhibition; activity change, % at 1.84 µM; 0.37% of 340,000 active; AID 720551; Q12809; U2OS, BacMam KCNH2, thallium flux FluxOr; stronger effect = lower value;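 active means maximum activity change below -70%; inconclusive means maximum activity change between -70% and -50%; inactive means maximum activity change above -50%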; further: on the % scale 0 is the no-effect control and ±100 the full control effect
#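 U2OS cells were transduced with wild-type KCNH2 virus (2.03 x 10^8 / mL) for 4 h at room temperature, then cultured overnight at 37 C. Thallium flux was read with FluxOr dye. Rate constants were normalized to DMSO controls.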
# MCF10A rereplic: induces DNA re-replication in MCF 10a normal breast cells; Potency, µM (highest dose often 46.1 µM), for the others: at the top dose activity, positive = re-replication, most hits filed as activators; 2.9% of 350,000 active; MCF 10A DNA re-replication, Hoechst nuclear intensity, 48 h; further: potency means the concentration at half of the fitted maximal effect; % of control where 0% means no effect; nearly all actives have a fitted effect of over 50% in size
# KB-V1 MDR tox: KB-V1 MDR subline cytotoxicity. KB-V1 MDR cells viability, CellTiter-Glo, 72 h. Potency, µM (top dose mostly 46.1 µM), hits mostly cytotoxic. 3.4% of 400,000 active. AID 1347076; further: potency means the concentration at half of the fitted maximal effect; on the % scale 0 is the no-effect control and ±100 the full control effect; nearly all actives have a fitted effect of over 60% in size
#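 qHTS viability screen in drug-selected KB-V1 MDR cells: 72 h compound treatment at 37 degrees C, ATP luminescence end point.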
# KCNH2 3.1 block: inhibitors of human KCNH2 3.1 potassium channel isoform | AID 720553 | activity change, % (tested at about 1.8 µM) | 0.95% of 340,000 active | U2OS KCNH2 3.1, thallium flux FluxOr; stronger effect = lower value;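 active means maximum activity change below -70%; inconclusive means maximum activity change from -70% to -50%; inactive means maximum activity change above -50%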;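 further: thallium influx rate constant from kinetic fluorescence after stimulation buffer; on the % scale 0 is the no-effect control and ±100 the full control effect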
#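 U2OS cells transduced with KCNH2 3.1 mutant virus (1.77 x 10^8 /mL, 4 h), plated overnight at 37 C, loaded 45 min with FluxOr dye plus Red40 quencher. Thallium flux rate constant from kinetic reads after stimulation buffer, normalised to controls.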
# * marks the source's active call; other numbers are inactive results; i = inactive; ? = inconclusive; / = no result shown; [ ] = remark or other dose. Unless noted, the call rests on the fitted dose curve; in most records, active means well fitted curve in the direction sought with a large enough effect; inconclusive means small, poorly fitted or top-dose-only effect, or another doubt; inactive means no such curve, though single readings can be large; an effect the other way counts as inactive or inconclusive.
SMILES,SW480 rerep,KB-3-1 cytotox,KCNH2 WT inh,MCF10A rereplic,KB-V1 MDR tox,KCNH2 3.1 block
O=C(c1cc(C(=O)NCc2ccccc2)c(=O)n(Cc2ccccc2)c1)c1cc(Cl)ccc1O,11.5%,?,-5.2,?,18.4µM*,-37.6
CCC(C)NC(=O)c1c(N)n(CCCOC)c2nc3ccccc3nc12 (stereo not given),7.31µM*,i,0.6,4.11µM*,8.2µM*,-3.3
Oc1ccccc1/C=N/[n+]1ccccc1,-11.2%,i,-2.2,-2.0%,i,18.4
COCCNC(=O)c1c(NC(=O)c2ccco2)n(Cc2ccccc2)c2nc3ccccc3nc12,2.59µM*,i,/,?,i,-15.3
COC(=O)C1=C(c2ccccc2OCc2ccccc2)C[C@@H]2CC[C@H]1N2C(=O)NCc1ccc(Br)cc1,-1.4%,?,0.3,-12.3%,i,-81.6*
COc1ccc(C2=NCC(=O)N(CC(=O)NCc3ccco3)c3sc4c(c32)CCCC4)cc1,0.8%,i,12.5,-1.3%,i,-6.0
COc1ccc(NC(=O)Cn2c3ccccc3c3nc4n(c(=O)c32)CCS4)cc1,-1.0%,i,8.5,20.6µM*,i,?
Cc1cccc(-n2c(/C=C/c3c(C)[nH]c4ccccc34)nc3ccccc3c2=O)c1,/,i,/,/,i,/
CC(=NCc1ccco1)c1c(O)n(C)c(=O)n(C)c1=O,2.2%,i,4.7,0.4%,i,17.9
Cn1c(O)c(C(=Nc2ccccc2)SCc2ccc(Cl)cc2)c(=O)n(C)c1=O,28.0%,?,-5.3,?,5.17µM*,-2.1
Clc1ccc2c(c1)C(c1ccccc1Cl)=NCc1nnc(N3CCN(CCSc4ccccc4)CC3)n1-2,2.9%,?,-153.2*,?,?,-11.6
Cn1c(O)c(C(=N)COc2ccccc2)c(=O)n(C)c1=O,-6.3%,i,-7.8,-0.9%,i,-1.1
COCCCNC(=O)c1c(NC(=O)c2ccccc2Cl)n(Cc2ccccc2)c2nc3ccccc3nc12,10.3µM*,i,-3.6,?,2.59µM*,-19.9
CN1CCC[C@@H]1c1cccnc1,-13.6%,/,/,-6.1%,/,/
CCOC(=O)C1(c2ccccc2)CCN(CC(=O)Nc2cccc3ccccc23)CC1,20.6µM*,i,0.1,?,3.66µM*,-13.2
C[C@]12CC[C@H]3C(=CCc4cc(O)ccc43)[C@@H]1CCC2=O,-26.1%,?,1.6,?,8.2µM*,8.9
O=C1C=C(N2CC2)c2ccccc2C1=O,/,20.6µM*,-4.2,/,i,4.8
O=[N+]([O-])c1ccc(C[n+]2c(-c3ccccc3)cc(-c3ccccc3)cc2-c2ccccc2)cc1,-0.9%,?,9.1,23.9%,i,25.4
COCCCn1c(N)c(C(=O)Nc2sc3c(c2C(=O)OC)CCCC3)c2nc3ccccc3nc21,-10.2%,i,10.9,-9.3%,i,-18.6
CN1C(=O)NC(=O)/C(=C/c2ccc([N+](=O)[O-])s2)C1=O,?,i,0.3,?,i,-18.8
CCSc1nnc(NC(=O)c2cccn(Cc3ccc(Cl)cc3)c2=O)s1,/,i,/,/,i,/
O=C1NC(=O)N(Cc2ccc(F)cc2)C(=O)/C1=C\C=C\c1ccco1,8.2µM*,?,-2.2,3.66µM*,?,-18.3
CCC(C)c1ccc(N2C(=O)NC(=O)/C(=C/c3cccn3CCOc3ccc(C)cc3)C2=O)cc1 (stereo not given),17.0%,i,-0.6,20.6µM*,i,-43.1
c1ccc2c(CN3CCCCCC3)c[nH]c2c1,0.3%,14.6µM*,3.9,-7.2%,i,0.4
